Some test systems named below: EKVX NSCLC; SN12C renal; UO-31 renal; TK-10 renal; ACHN renal; CAKI-1 renal; A498 renal; CCRF-CEM leukemia; MOLT-4 leukemia; SR leukemia; RPMI-8226 leukemia; OVCAR-8 ovarian; OVCAR-5 ovarian; OVCAR-4 ovarian; SK-OV-3 ovarian; IGROV1 ovarian; OVCAR-3 ovarian; NCI/ADR-RES ovarian.
Common to all, as to experiment: NCI-60 one-dose screen, 48 h (100 = growth as untreated, 0 = no growth, -100 = all killed)
Conditions in all cases: 10 µM unless noted

Eight compounds from PubChem BioAssay (NCI) can be followed below.

Each structure is given as a SMILES string. The panel holds about 83,000 compounds, 20% with a hit somewhere; the sample as a whole holds those more often.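 96-well plates, one dose, 48 hours. Percent growth reported; active if below 10.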 Values without a mark were called inactive. The source made the active and inactive calls.

With `COc1cc2ncnc(Nc3cccc(Cl)c3F)c2cc1OC(=O)N1CCN(C)C[C@H]1C`, the growth in the experiment on EKVX NSCLC is 57.8%; with SN12C renal, 50.1%; in the experiment on UO-31 renal, 41.6%; in the experiment with TK-10 renal it was 28.1%; with ACHN renal, 19.5%; with CAKI-1 renal, 43.2%. The growth is 82.8% in the experiment on A498 renal; 74.7% in the experiment on CCRF-CEM leukemia; 67.7% with MOLT-4 leukemia; 62.6% with SR leukemia; 76.4% in the experiment with RPMI-8226 leukemia; 64.2% in the experiment on OVCAR-8 ovarian. The growth in the experiment with OVCAR-5 ovarian is 46.5%; in the experiment on OVCAR-4 ovarian, 103%; in the experiment on SK-OV-3 ovarian, -6.41% (active); with IGROV1 ovarian it was 16.4%; with OVCAR-3 ovarian, 69.5%; in the experiment with NCI/ADR-RES ovarian, 64.3%.

Turning to `CCCCN1C(=O)c2cccc3c(-c4ccc5c(c4)ncn5C4CCCCC4)ccc(c23)C1=O`, the growth in the experiment with EKVX NSCLC was 99.8%; in the experiment with SN12C renal, 105%; with UO-31 renal, 82.1%; with TK-10 renal, 102%; with ACHN renal, 107%; in the experiment on CAKI-1 renal, 93.7%. Moreover, the growth in the experiment with A498 renal is 118%; in the experiment on CCRF-CEM leukemia it was 113%; in the experiment on MOLT-4 leukemia it was 94.7%; in the experiment with SR leukemia it was 91.1%; with RPMI-8226 leukemia, 108%; in the experiment with OVCAR-8 ovarian, 89.9%. Further, the growth in the experiment with OVCAR-5 ovarian is 98.3%; with OVCAR-4 ovarian, 97.6%; with SK-OV-3 ovarian it was 92.3%; with IGROV1 ovarian it was 108%; in the experiment on OVCAR-3 ovarian, 101%; with NCI/ADR-RES ovarian, 92.5%.

Take `CCN1CCN(CCCN(C[C@H]2Cc3ccccc3CN2)[C@H]2CCCc3cccnc32)CC1`: the growth with EKVX NSCLC is 84%; with SN12C renal, 83.8%; with UO-31 renal, 53.2%; in the experiment on TK-10 renal it was 85.6%; in the experiment with ACHN renal it was 87.6%; in the experiment on CAKI-1 renal, 74.4%. For the same compound, the growth in the experiment on A498 renal was 86.6%; in the experiment on CCRF-CEM leukemia, 79.6%; in the experiment on MOLT-4 leukemia, 69.8%; with SR leukemia, 53.6%; in the experiment with RPMI-8226 leukemia, 81.8%; with OVCAR-8 ovarian, 85.3%. In addition, the growth with OVCAR-5 ovarian was 92.7%; in the experiment with OVCAR-4 ovarian it was 89.5%; in the experiment with SK-OV-3 ovarian, 89.4%; with IGROV1 ovarian, 94.5%; in the experiment on OVCAR-3 ovarian it was 84.2%; in the experiment with NCI/ADR-RES ovarian, 92.1%.

For `CC(C)NC[C@@H](C(=O)N1CCN(c2ncnc3c2[C@H](C)C[C@H]3O)CC1)c1ccc(Cl)cc1`, the growth with EKVX NSCLC was 72%; with SN12C renal, 64.4%; with UO-31 renal, 53.7%; in the experiment on TK-10 renal, 32.2%; in the experiment on ACHN renal, 68.7%; in the experiment with CAKI-1 renal it was 45.1%. Also, the growth with A498 renal is -21.7% (active); in the experiment on CCRF-CEM leukemia, 22.5%; in the experiment with MOLT-4 leukemia, 23.3%; with SR leukemia it was 45.5%; in the experiment with RPMI-8226 leukemia it was 61.2%; with OVCAR-8 ovarian, 68.3%. Also, the growth in the experiment with OVCAR-5 ovarian is 54.4%; with OVCAR-4 ovarian it was 77.5%; in the experiment on SK-OV-3 ovarian, -9.72% (active); in the experiment on IGROV1 ovarian it was 0.674% (active); with OVCAR-3 ovarian, 49.7%; in the experiment on NCI/ADR-RES ovarian it was 84.2%.

Take `COc1cc(F)c(F)c(Nc2ccc(I)cc2F)c1NS(=O)(=O)C1(C[C@H](O)CO)CC1`: the growth in the experiment with EKVX NSCLC was 29.2%; with SN12C renal, 51%; in the experiment on UO-31 renal, 16.2%; in the experiment on TK-10 renal, 27.7%; in the experiment on ACHN renal, 37.9%; in the experiment with CAKI-1 renal, 30.5%. Moreover, the growth in the experiment with A498 renal is -48% (active); with CCRF-CEM leukemia it was 67%; in the experiment with MOLT-4 leukemia, 43.2%; in the experiment with SR leukemia, 57.7%; in the experiment on RPMI-8226 leukemia it was 37.8%; in the experiment with OVCAR-8 ovarian, 45.7%. In addition, the growth with OVCAR-5 ovarian was 13.5%; in the experiment on OVCAR-4 ovarian, 46%; in the experiment with SK-OV-3 ovarian, 51.3%; in the experiment with IGROV1 ovarian, 9.36% (active); in the experiment on OVCAR-3 ovarian, 83.1%; in the experiment on NCI/ADR-RES ovarian it was 45.5%.

As for `O=C1C=CC2(NN=C(c3ccccc3)N2c2cccc(Cl)c2)c2cccc(O)c21` (centres undefined), the growth in the experiment on EKVX NSCLC was 76.2%; with SN12C renal, 41.6%; with UO-31 renal, 33.3%; with TK-10 renal, 118%; in the experiment with ACHN renal it was 45.6%; in the experiment on CAKI-1 renal it was 90.7%. For the same compound, the growth is 89.1% with A498 renal; 70.9% in the experiment with CCRF-CEM leukemia; 67.6% in the experiment on MOLT-4 leukemia; 49.9% with SR leukemia; 57.4% in the experiment on RPMI-8226 leukemia; 63.1% in the experiment on OVCAR-8 ovarian. Further, the growth in the experiment with OVCAR-5 ovarian was 52.8%; in the experiment with OVCAR-4 ovarian it was 59.3%; with SK-OV-3 ovarian, 92.5%; with IGROV1 ovarian, 70.4%; with OVCAR-3 ovarian it was 36.6%; in the experiment with NCI/ADR-RES ovarian, 56%.

As for `Cc1cc(Nc2cc(N3CCN(C)CC3)nc(Sc3ccc(NC(=O)C4CC4)cc3)n2)n[nH]1`, the growth was 76.6% with EKVX NSCLC; 33.4% with SN12C renal; 22.3% in the experiment with UO-31 renal; 38.8% in the experiment on TK-10 renal; 42.4% in the experiment on ACHN renal; 31.8% with CAKI-1 renal. For the same compound, the growth was -16% (active) in the experiment with A498 renal; 35.6% with CCRF-CEM leukemia; 26% in the experiment with MOLT-4 leukemia; 16.7% in the experiment on SR leukemia; 44.8% with RPMI-8226 leukemia; 38.6% in the experiment with OVCAR-8 ovarian. Moreover, the growth in the experiment with OVCAR-5 ovarian was 29%; in the experiment with OVCAR-4 ovarian, 77%; in the experiment with SK-OV-3 ovarian, 27.6%; in the experiment with IGROV1 ovarian, 30.7%; with OVCAR-3 ovarian, 61.5%; in the experiment with NCI/ADR-RES ovarian, 73.8%.

In the case of `O=C(Cc1ccc(/C=C/C(=O)c2ncc[nH]2)cc1)Nc1ccc(Br)cc1`, the growth is 38.6% in the experiment with EKVX NSCLC; 9.91% (active) in the experiment on SN12C renal; -40% (active) with UO-31 renal; 75.5% in the experiment with TK-10 renal; 2.05% (active) with ACHN renal; 32.5% in the experiment on CAKI-1 renal. Moreover, the growth is 73.5% with A498 renal; 6.63% (active) with CCRF-CEM leukemia; 2.86% (active) in the experiment with MOLT-4 leukemia; 5.06% (active) with SR leukemia; -13.3% (active) with RPMI-8226 leukemia; 6.77% (active) with OVCAR-8 ovarian. Moreover, the growth with OVCAR-5 ovarian is 18.7%; in the experiment with OVCAR-4 ovarian, 46.4%; in the experiment on SK-OV-3 ovarian, 70.2%; with IGROV1 ovarian, 8.48% (active); in the experiment with OVCAR-3 ovarian it was 9.63% (active); in the experiment with NCI/ADR-RES ovarian, 13.4%.
